From PubChem BioAssay (Tox21) come the findings set out here.

Test [1] can be described thus: qHTS assay for small molecules that induce genotoxicity in human embryonic kidney cells expressing luciferase-tagged ATAD5 (AID 651632). Also: % is scaled to controls: 0 for no effect and ±100 for the full control effect; nearly all actives have a fitted effect of over 15% in size. An outline of the steps: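 A rise in luciferase signal from ATAD5-tagged HEK293T cells marks genetic stress. Cells were exposed to compounds for 16 hr at 37C, 5% CO2, then luciferase was quantified after a 30 min room-temperature incubation with Amplite.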
(Quantitative high-throughput screening tests each substance at several concentrations.)

Test [2] is described as follows: qHTS assay for small molecule agonists of the p53 signaling pathway - cell viability (AID 651633; calls by dose curve; also: nearly all actives have a fitted effect of over 30% in size; also: potency is read from the fitted curve at half-maximal effect). An outline of the steps: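 p53RE-bla cells were treated with compound for 16 hours at 37 C. Cytotoxicity was then measured as CellTiter-Glo luminescence after 30 min at room temperature.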
Test [3] in a line: qHTS assay for small molecules that induce genotoxicity in human embryonic kidney cells expressing luciferase-tagged ATAD5 - cell viability (AID 651634; calls by dose curve; also: nearly all actives have a fitted effect of over 25% in size; also: potency is read from the fitted curve at half-maximal effect). An outline of the steps: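 Cytotoxicity counter-readout: after 15.5 hr compound treatment at 37C, live-cell protease activity in ATAD5-luciferase HEK293T cells measured by CellTiter-Fluor fluorescence, 30 min development at 37C.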

The nature of test [4]: qHTS assay for small molecule disruptors of the mitochondrial membrane potential - cell viability (AID 720634; calls by dose curve;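 also: human HepG2 liver cancer cells; % is scaled to controls: 0 for no effect and ±100 for the full control effect; nearly all actives have a fitted effect of over 20% in size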). An outline of the steps: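 Cytotoxicity was quantified from ATP content by CellTiter-Glo luminescence in the same wells as the MMP dye read-out. HepG2 (2,000 cells/well) were plated overnight and exposed to compounds for 1 hr at 37 C.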
Test [5] can be described thus: qHTS assay to test for compound auto fluorescence at 590 nm (red) in HepG2 cells (AID 720674). Also: % is scaled to controls: 0 for no effect and ±100 for the full control effect. An outline of the steps:
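HepG2 cells, 2,000 per well in MEM with 10% FBS, attached overnight at 37 C, then got 23 nL compound or DMSO. After 1 hr at 37 C, 5% CO2, red fluorescence was read at 540/590 nm against Rose Bengal sodium as reference.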

A short description of test [6]: qHTS assay to test for compound auto fluorescence at 535 nm (green) in HepG2 cells (AID 720675). Also: % is scaled to controls: 0 for no effect and ±100 for the full control effect.
Test [7] in a line: qHTS assay to test for compound auto fluorescence at 460 nm (blue) in HEK293 cells (AID 720678). Also: % is scaled to controls: 0 for no effect and ±100 for the full control effect. An outline of the steps: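 Intrinsic compound fluorescence is recorded in live HEK293 cultures after overnight incubation at 37C, 5% CO2, using excitation 405 nm and emission 460 nm. Values are referenced to triamterene.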
A short description of test [8]: qHTS assay to test for compound auto fluorescence at 590 nm (red) in HEK293 cells (AID 720679). Also: % is scaled to controls: 0 for no effect and ±100 for the full control effect. An outline of the steps: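 Red autofluorescence, HEK293 cells: 2,000 cells/well; attach 4-5 hr 37C; add 23 nL cpd or DMSO; incubate o/n 37C 5% CO2; read Ex540/Em590; Rose Bengal sodium reference.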
Test [9] can be described thus: qHTS assay to test for compound auto fluorescence at 535 nm (green) in HEK293 cells (AID 720680). Also: % is scaled to controls: 0 for no effect and ±100 for the full control effect.
Test [10] can be described thus: qHTS assay to test for compound auto fluorescence at 460 nm (blue) in HEK293 cell free culture (AID 720681). Also: % is scaled to controls: 0 for no effect and ±100 for the full control effect. An outline of the steps:
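Compounds were added to cell-free DMEM with 10% FBS and fluorescence read directly. The blue channel used 405 nm excitation and 460 nm emission, with triamterene as the reference fluorophore.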

Test [11] in a line: qHTS assay to test for compound auto fluorescence at 535 nm (green) in HEK293 cell free culture (AID 720682). Also: % is scaled to controls: 0 for no effect and ±100 for the full control effect. An outline of the steps: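 DMEM + 10% FBS, cell-free; cpd or DMSO pinned in; Ex485/Em535 read; output as fluorescein-equivalent signal.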
Test [12] can be described thus: qHTS assay to test for compound auto fluorescence at 590 nm (red) in HEK293 cell free culture (AID 720683). Also: % is scaled to controls: 0 for no effect and ±100 for the full control effect. An outline of the steps:
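Cell-free wells of DMEM with 10% FBS received compound, and intrinsic fluorescence was read at excitation/emission 540/590 nm. Values expressed as equivalence to Rose Bengal sodium.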

Test [13] in a line: qHTS assay to test for compound auto fluorescence at 590 nm (red) in HepG2 cell free culture (AID 720684). Also: % is scaled to controls: 0 for no effect and ±100 for the full control effect. An outline of the steps: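 Rose Bengal sodium served as the reference for red signal. Test compounds were dispensed into serum-containing MEM (10% FBS) without cells, and plates were read at 540/590 nm.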
The nature of test [14]: qHTS assay to test for compound auto fluorescence at 460 nm (blue) in HepG2 cell free culture (AID 720685). Also: % is scaled to controls: 0 for no effect and ±100 for the full control effect. An outline of the steps:
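Cell-free plates of MEM plus 10% FBS received 23 nL compound or DMSO vehicle; blue-channel (405/460 nm) intensity scored against triamterene as reference fluorophore.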

Test [15] can be described thus: qHTS assay to test for compound auto fluorescence at 535 nm (green) in HepG2 cell free culture (AID 720686). Also: % is scaled to controls: 0 for no effect and ±100 for the full control effect.
Test [16] in a line: qHTS assay to test for compound auto fluorescence at 460 nm (blue) in HepG2 cells (AID 720687). Also: % is scaled to controls: 0 for no effect and ±100 for the full control effect. An outline of the steps:
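HepG2 cells in MEM with 10% FBS, attached overnight at 37 C, were exposed to compound or DMSO for 1 hr at 37 C, 5% CO2. Blue fluorescence was read at 405/460 nm, with triamterene as reference fluorophore.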

The target in test [17] is Glucocorticoid receptor (Homo sapiens) (UniProt P04150). As to the kind of experiment: qHTS assay to identify small molecule agonists of the glucocorticoid receptor (GR) signaling pathway (AID 720691; active = well fitted activation curve with a large enough effect in the signal ratio in the repeat runs, not every such curve was filed as active; the % refers to the signal ratio; also: % is scaled to controls: 0 for no effect and ±100 for the full control effect). Conditions: GR-bla HeLa, beta-lactamase reporter ratio, 18 h; activation: at 62.4 µM (top of the series). An outline of the steps: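 Agonist-mode qHTS in HeLa cells stably expressing a glucocorticoid-response-element beta-lactamase reporter. Fluorescence intensity read with FRET substrate (2 h, room temperature) after 18 h compound treatment at 37 C.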

The nature of test [18]: qHTS assay for small molecule disruptors of the mitochondrial membrane potential (AID 720635). Also: potency is read from the fitted curve at half-maximal effect. An outline of the steps:
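HepG2 cells exposed to compound 1 hr at 37C, then Mito-MPS dye 30 min. Ratio read of aggregate (540/590 nm) versus monomer (490/535 nm) fluorescence.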

Test [19] addresses Glucocorticoid receptor (Homo sapiens) (UniProt P04150). As to the kind of experiment: qHTS assay to identify small molecule antagonists of the glucocorticoid receptor (GR) signaling pathway (AID 720692; active = well fitted inhibition curve with a large enough effect in the signal ratio in the repeat runs, not every such curve was filed as active; the % refers to the signal ratio; also: % is scaled to controls: 0 for no effect and ±100 for the full control effect). An outline of the steps: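 Inhibition of dexamethasone-driven (5 nM final) beta-lactamase expression was measured in GRE-reporter HeLa cells over 18 h at 37C. Fluorescence was read after 2 h with the B/G FRET substrate at room temperature.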

Structures are written as SMILES. A number with no mark means an inactive call. Inconclusive results are not listed. The source made the active and inactive calls. Unless noted, calls follow the shape of the dose curve; as a rule, active = well fitted curve in the direction sought with a large enough effect in the repeat runs; inconclusive = weak or mixed curves; inactive = no such curve, though single readings can be large; an effect the other way counts as inactive or inconclusive.

Glucocorticoid receptor (Homo sapiens), sequence (P04150 whole entry, looked up): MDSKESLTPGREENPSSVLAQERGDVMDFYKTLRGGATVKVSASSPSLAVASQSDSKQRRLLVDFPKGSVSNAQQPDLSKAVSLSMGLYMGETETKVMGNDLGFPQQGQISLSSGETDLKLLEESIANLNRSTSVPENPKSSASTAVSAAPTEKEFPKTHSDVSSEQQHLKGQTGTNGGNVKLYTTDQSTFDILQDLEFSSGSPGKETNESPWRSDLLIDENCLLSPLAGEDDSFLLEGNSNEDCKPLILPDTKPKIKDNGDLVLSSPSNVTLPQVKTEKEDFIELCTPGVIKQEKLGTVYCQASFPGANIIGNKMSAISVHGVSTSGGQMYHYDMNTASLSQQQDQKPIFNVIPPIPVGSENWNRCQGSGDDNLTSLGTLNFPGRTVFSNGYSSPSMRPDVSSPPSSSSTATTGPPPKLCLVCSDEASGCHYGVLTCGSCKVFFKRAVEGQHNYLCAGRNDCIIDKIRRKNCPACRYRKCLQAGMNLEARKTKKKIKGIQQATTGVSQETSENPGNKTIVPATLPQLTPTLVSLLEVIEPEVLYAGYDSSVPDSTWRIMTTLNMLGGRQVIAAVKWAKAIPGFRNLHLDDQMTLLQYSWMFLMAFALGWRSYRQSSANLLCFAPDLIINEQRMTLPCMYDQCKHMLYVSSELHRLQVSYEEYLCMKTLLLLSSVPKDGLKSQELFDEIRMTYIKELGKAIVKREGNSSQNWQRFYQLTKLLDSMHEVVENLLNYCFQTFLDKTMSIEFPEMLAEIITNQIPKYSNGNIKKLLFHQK

With `Cc1onc(-c2ccccc2Cl)c1C(=O)N[C@@H]1C(=O)N2[C@@H]1SC(C)(C)[C@@H]2C(=O)O`, the Potency result in test [1], in [2], in test [3], in test [4] and in test [17] was “inactive” throughout. Besides, the fluorescence, relative to Rose Bengal in [5] was -0.424% [at 18.6 µM]. Besides, the fluorescence, % of fluorescein control in [6] is -0.13% [at 18.6 µM]; in test [15], 0.101% [at 18.6 µM]. For the same compound, the fluorescence, % of triamterene in test [7] was -0.0411% [at 18.6 µM]. Moreover, the fluorescence, % of fluorescent control in [8] is 0.844% [at 18.6 µM]; in test [10], 0.0563% [at 18.6 µM]; in [12], 0.401% [at 18.6 µM]; in test [14] it was 0.0226% [at 18.6 µM]; in test [16], 0.0164% [at 18.6 µM]. Besides, in test [9], the fluorescence, % of fluorescein is 0.0884% [at 18.6 µM]. The activity change in test [11] is 0.0013% [at 18.6 µM]. For the same compound, the fluorescence, % of Rose Bengal in [13] was -0.203% [at 18.6 µM].
Regarding `CCCCN1CCCC[C@H]1C(=O)Nc1c(C)cccc1C`, the Potency result in test [1], in test [2], in test [3], in [4], in test [5] and in test [7] was “inactive” each time. Moreover, the Potency entry in test [8], in [10], in test [12], in [13], in test [14] and in test [15] was “inactive” throughout. Moreover, the Potency result in test [16] is “inactive”. The compound was called inactive in test [9] and in test [11].
In the case of `CCCC(C)c1ccccc1O` (stereo unspecified), the Potency entry in test [1], in test [2], in [3], in test [4], in test [5] and in test [7] was “inactive” throughout. Further, the Potency entry in test [8], in [10], in test [12], in test [13], in test [14] and in test [15] was “inactive” throughout. The Potency entry in [16], in test [17] and in test [19] was “inactive” throughout. The Potency in test [18] was 30.6 µM (active). In addition, the outcome in test [9] and in test [11] was inactive.
In the case of `CCC1OCC(COc2ccc(Oc3ccccc3)cc2)O1` (stereo unspecified), the Potency entry in test [1], in test [2], in test [3], in [4], in [5] and in test [7] was “inactive” in each case. The Potency result in [8], in test [10], in [12], in test [13], in [14] and in test [15] was “inactive” each time. The Potency result in [16] and in test [17] was “inactive” in each case. The compound was called inactive in [9] and in test [11].
On to `CCOC(=O)O[C@H](C)OC(=O)c1ccc2c(c1)cc(C(=O)NC1CCN(C(C)C)CC1)n2Cc1cc(-c2ccc(Cl)s2)on1`, for which the Potency result in test [1], in [5], in test [6], in test [7], in [12] and in test [13] was “inactive” each time. Further, the Potency entry in [14] and in test [16] was “inactive” each time. The Potency in [2] is 25.5 µM (active); in test [3], 57.1 µM (active); in [18] it was 64.1 µM (active). The outcome in test [9] and in test [11] was inactive.
In the case of `Cc1ccc(O)c2ncccc12`, the Potency result in test [1], in test [2], in [3], in [4], in [5] and in [6] was “inactive” each time. In addition, the Potency result in test [7], in [8], in [12], in test [13], in test [14] and in test [15] was “inactive” each time. Also, the Potency entry in [16] and in test [19] was “inactive” each time. For the same compound, the call in test [9] and in test [11] was inactive.
Consider `CCN(C(=O)N(CC)c1ccccc1)c1ccccc1`, for which the Potency result in test [1], in test [2], in [3], in test [5], in test [6] and in test [7] was “inactive” in each case. Further, the Potency entry in test [10], in [12], in test [13], in test [14], in test [15] and in test [16] was “inactive” in each case. The Potency entry in [17] and in test [19] was “inactive” each time. Moreover, the call in [9] and in [11] was inactive.
